# Assay results as given in the supplement of paper PMC4466140.
# Biological target: ScBbc1
# Assay: SPOT peptide array binding signal intensity (averaged, normalized) (arbitrary units (background-subtracted, floor 0; scale differs between SH3 domains)); higher = stronger binding of the SH3 domain to the peptide
# Procedure, shortened: (§1)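 Spot intensities were captured after detection with anti-GST antibody, an HRP-linked anti-mouse secondary and luminol, and quantified with Genespotter. The probes were GST-fused SH3 domains from four yeast species, produced in E. coli BL21(DE3), purified on glutathione Sepharose and incubated at 10 μg/ml overnight at 4°C on cellulose-bound synthetic 15-mer peptides with cysteines replaced by serines. Binding signal is the normalized, background-subtracted spot intensity averaged over replicates, and its arbitrary units differ between domains.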
row,Binder,SPOT peptide array binding signal intensity
1,SLSRRRFSLPSMPNV,26.5

# Biological target: ScBem1-D1
# Assay: as above
# Procedure, shortened: as §1
row,Binder,SPOT peptide array binding signal intensity
1,SLSRRRFSLPSMPNV,28

# Biological target: ScBzz1-D1
# Assay: as above
# Procedure, shortened: as §1
row,Binder,SPOT peptide array binding signal intensity
1,SLSRRRFSLPSMPNV,54

# Biological target: ScBzz1-D2
# Assay: as above
# Procedure, shortened: as §1
row,Binder,SPOT peptide array binding signal intensity
1,SLSRRRFSLPSMPNV,29.5

# Biological target: ScCyk3
# Assay: as above
# Procedure, shortened: as §1
row,Binder,SPOT peptide array binding signal intensity
1,SLSRRRFSLPSMPNV,192

# Biological target: ScFus1
# Assay: as above
# Procedure, shortened: as §1
row,Binder,SPOT peptide array binding signal intensity
1,SLSRRRFSLPSMPNV,256

# Biological target: ScHof1
# Assay: as above
# Procedure, shortened: as §1
row,Binder,SPOT peptide array binding signal intensity
1,SLSRRRFSLPSMPNV,3

# Biological target: ScHse1
# Assay: as above
# Procedure, shortened: as §1
row,Binder,SPOT peptide array binding signal intensity
1,SLSRRRFSLPSMPNV,1590

# Biological target: ScLsb1
# Assay: as above
# Procedure, shortened: as §1
row,Binder,SPOT peptide array binding signal intensity
1,SLSRRRFSLPSMPNV,348

# Biological target: ScLsb2
# Assay: as above
# Procedure, shortened: as §1
row,Binder,SPOT peptide array binding signal intensity
1,SLSRRRFSLPSMPNV,42

# Biological target: ScLsb3
# Assay: as above
# Procedure, shortened: as §1
row,Binder,SPOT peptide array binding signal intensity
1,SLSRRRFSLPSMPNV,181

# Biological target: ScLsb4
# Assay: as above
# Procedure, shortened: as §1
row,Binder,SPOT peptide array binding signal intensity
1,SLSRRRFSLPSMPNV,9.5

# Biological target: ScMyo3
# Assay: as above
# Procedure, shortened: as §1
row,Binder,SPOT peptide array binding signal intensity
1,SLSRRRFSLPSMPNV,9.5

# Biological target: ScMyo5
# Assay: as above
# Procedure, shortened: as §1
row,Binder,SPOT peptide array binding signal intensity
1,SLSRRRFSLPSMPNV,9.25

# Biological target: ScNbp2
# Assay: as above
# Procedure, shortened: as §1
row,Binder,SPOT peptide array binding signal intensity
1,SLSRRRFSLPSMPNV,350

# Biological target: ScPex13
# Assay: as above
# Procedure, shortened: as §1
row,Binder,SPOT peptide array binding signal intensity
1,SLSRRRFSLPSMPNV,38

# Biological target: ScRvs167
# Assay: as above
# Procedure, shortened: as §1
row,Binder,SPOT peptide array binding signal intensity
1,SLSRRRFSLPSMPNV,37.3

# Biological target: ScSho1
# Assay: as above
# Procedure, shortened: as §1
row,Binder,SPOT peptide array binding signal intensity
1,SLSRRRFSLPSMPNV,743

# Biological target: ScSla1-D1-D2
# Assay: as above
# Procedure, shortened: as §1
row,Binder,SPOT peptide array binding signal intensity
1,SLSRRRFSLPSMPNV,636

# Biological target: ScSla1-D3
# Assay: as above
# Procedure, shortened: as §1
row,Binder,SPOT peptide array binding signal intensity
1,SLSRRRFSLPSMPNV,97.8

# Biological target: SpAbp1-D1
# Assay: as above
# Procedure, shortened: as §1
row,Binder,SPOT peptide array binding signal intensity
1,SLSRRRFSLPSMPNV,416

# Biological target: SpBbc1
# Assay: as above
# Procedure, shortened: as §1
row,Binder,SPOT peptide array binding signal intensity
1,SLSRRRFSLPSMPNV,8

# Biological target: SpBzz1-D1
# Assay: as above
# Procedure, shortened: as §1
row,Binder,SPOT peptide array binding signal intensity
1,SLSRRRFSLPSMPNV,311

# Biological target: SpBzz1-D2
# Assay: as above
# Procedure, shortened: as §1
row,Binder,SPOT peptide array binding signal intensity
1,SLSRRRFSLPSMPNV,1.75

# Biological target: SpCyk3
# Assay: as above
# Procedure, shortened: as §1
row,Binder,SPOT peptide array binding signal intensity
1,SLSRRRFSLPSMPNV,18

# Biological target: SpHof1
# Assay: as above
# Procedure, shortened: as §1
row,Binder,SPOT peptide array binding signal intensity
1,SLSRRRFSLPSMPNV,248

# Biological target: SpHof1-2
# Assay: as above
# Procedure, shortened: as §1
row,Binder,SPOT peptide array binding signal intensity
1,SLSRRRFSLPSMPNV,58.5

# Biological target: SpHof1-3
# Assay: as above
# Procedure, shortened: as §1
row,Binder,SPOT peptide array binding signal intensity
1,SLSRRRFSLPSMPNV,440

# Biological target: SpHse1
# Assay: as above
# Procedure, shortened: as §1
row,Binder,SPOT peptide array binding signal intensity
1,SLSRRRFSLPSMPNV,662

# Biological target: SpLsb1
# Assay: as above
# Procedure, shortened: as §1
row,Binder,SPOT peptide array binding signal intensity
1,SLSRRRFSLPSMPNV,270

# Biological target: SpLsb4
# Assay: as above
# Procedure, shortened: as §1
row,Binder,SPOT peptide array binding signal intensity
1,SLSRRRFSLPSMPNV,106

# Biological target: SpMyo1
# Assay: as above
# Procedure, shortened: as §1
row,Binder,SPOT peptide array binding signal intensity
1,SLSRRRFSLPSMPNV,15.5

# Biological target: SpNbp2
# Assay: as above
# Procedure, shortened: as §1
row,Binder,SPOT peptide array binding signal intensity
1,SLSRRRFSLPSMPNV,235

# Biological target: SpPex13
# Assay: as above
# Procedure, shortened: as §1
row,Binder,SPOT peptide array binding signal intensity
1,SLSRRRFSLPSMPNV,49

# Biological target: SpRvs167
# Assay: as above
# Procedure, shortened: as §1
row,Binder,SPOT peptide array binding signal intensity
1,SLSRRRFSLPSMPNV,14

# Biological target: SpSla1-D1-D2
# Assay: as above
# Procedure, shortened: as §1
row,Binder,SPOT peptide array binding signal intensity
1,SLSRRRFSLPSMPNV,5

# Biological target: SpSla1-D3
# Assay: as above
# Procedure, shortened: as §1
row,Binder,SPOT peptide array binding signal intensity
1,SLSRRRFSLPSMPNV,19
